# Measured values reported in PubChem BioAssay AID1347131 (National Center for Advancing Translational Sciences (NCATS), 2019).
# Among all 410,000 compounds or so, about 2,000 (0.49%) were called active. Another 8% or so got no clear call; they are omitted. Many of the other results were omitted from the sample, so actives are more common in it than they were. Unmarked numbers belong to inactive results. Calls come from the whole dose curve; tested in HEK293 reporter line.
# Experiment: qHTS Assay for Foot and Mouth Disease Virus Antivirals: Primary Screen against the MLPCN compound library; note: nearly all actives have a fitted effect of over 55% in size
# Conditions: FMDV antiviral cell-based qHTS; series mostly up to 57.9 µM; activity, negative = inhibition: at the top concentration
# Potency is the fitted concentration of half-maximal effect.
Structure (SMILES),"activity, negative = inhibition [%]",Potency
FC(F)(F)c1cc(-c2cccs2)nc(-n2cc(Br)cn2)n1,-39.4,–
CCOC(=O)[C@H]1[C@H]2COc3ccccc3[C@@H]2N2C(=O)c3ccc(Cl)cc3NC(=O)[C@@]12C,-37.3,–
Cc1cccc(-n2c(O)c(C=Nc3ccccc3)c3ccccc3c2=O)n1,-31.3,–
c1ccc(-c2cn3c(n2)-c2ccccc2C3)cc1,–,7.94 µM (active)
CCCCCC(=O)N1CC2(CC(c3cccc(NC(=O)COc4ccc(Cl)cc4)c3)=NO2)C[C@@H]1C(N)=O (some centres undefined),–,14.1 µM (active)
COc1cccc(/C=N/Nc2ccc(C(=O)O)cc2)c1O,-103,–
CC12C(=O)N(c3cccc(OC(=O)c4ccco4)c3)C(=O)C1C1c3ccccc3C2c2ccccc21 (centres undefined),-42.3,–
COc1ccc(C(O)(CC(C)C)C(CN2CCOCC2)c2ccccc2)cc1 (centres undefined),-37.2,–
COc1ccccc1N/C=C/c1onc(C)c1[N+](=O)[O-],–,12.6 µM (active)
COc1ccc(CCNC(=S)N2CCC(C(=O)c3ccc(F)cc3)CC2)cc1OC,-11.8,–
Nc1cc(C(=O)OCC(=O)NCCNC(=O)COC(=O)c2ccc(Cl)c(N)c2)ccc1Cl,-32.3,–
CCOc1cc(/C=N/Nc2cc(C)nc(-n3nc(C)cc3C)n2)ccc1O,-42.3,–
COc1ccc(C)cc1S(=O)(=O)Nc1ccccc1,103,–
Cc1ccc(-c2cc(-c3ccccc3)no2)c(O)c1,–,5.01 µM (active)
COc1ccccc1C(=O)Nc1ccc(-c2cc(C(F)(F)F)nn2-c2ccccc2)cc1,-36.9,–
CCOc1ccc(-c2nnc(NC(=O)COc3ccccc3F)o2)cc1,119,–
CC(Sc1nc2ccccc2c(=O)n1CC1CCCO1)C(=O)N(C)c1ccccc1 (centres undefined),-30.8,–
N#C/C(=C/c1ccc(N2CCCCC2)o1)C(=O)NCCc1c[nH]c2ccccc12,-32,–
Cc1ccc(-n2ncc3c(NC4CCCC4)ncnc32)cc1,–,12.6 µM (active)
C[C@H]1CN([C@@H](C)CO)C(=O)c2cc(NC(=O)C3CCCCC3)ccc2O[C@H]1CN(C)Cc1ccc(-c2ccccc2)cc1,-33.5,–
Cc1cc(Br)cc(C)c1OCC(=O)NNC(=O)c1cccs1,-38.5,–
COc1ccc(Oc2ncc3nc(-c4ccccc4)c(=O)n(CCC#N)c3n2)cc1,-39,–
O=C(CN1CCN(c2ccccn2)CC1)Nc1cccc(C(F)(F)F)c1,-43.4,–
COC(=O)c1ccc2nc(-c3ccc(C#N)cc3)c(Cc3ccsc3)n2c1,-30.6,–
COc1ccc(-c2nsc3c(N4CCCCC4C)ncnc23)cc1 (centres undefined),-96.6,–

Structure (SMILES),"activity, negative = inhibition [%]",Potency
COc1cc(/C=C2\SC(=S)N(CC(=O)NC(C)(C)C)C2=O)cc(OC)c1OC,-30.8,–
O=C(c1ccco1)N1N=C(c2cccs2)CC1c1ccccc1O (centres undefined),-38.8,–
Cc1cc(C)cc(-n2c(SCC(=O)Nc3cccc(F)c3)nc3c([nH]c4ccccc43)c2=O)c1,-38.8,–
O=C(Nc1ccc2ccccc2c1)c1ccccc1O,–,14.1 µM (active)
CSc1ccc(NC(=O)N2CC=C(n3c(=O)[nH]c4ccccc43)CC2)cc1,-19.7,–
Cc1ccc(/C=C/c2nc3ccccc3n2S(=O)(=O)c2cccc(Cl)c2)cc1,–,8.91 µM (active)
Cn1ncc(S(=O)(=O)Cc2ccccc2)c(Cl)c1=O,–,20 µM (active)
NC(=O)c1ccc(N2CCN(c3ccc(O)cc3)CC2)c([N+](=O)[O-])c1,-35.5,–
Cc1ccccc1CS(=O)(=O)c1cn(CC(=O)N2CCC(C)CC2)c2ccccc12,-30.3,–
O=C(Nc1sc2c(c1C(=O)Nc1ccc(Cl)cc1)CCCC2)c1cccs1,-28.2,–
CCn1nc(-c2ccccc2)c2nc3ccccc3nc21,-34.2,–
O=C(c1cc2ccc3cccnc3c2[nH]1)N1CCCCC1,–,14.1 µM (active)
N#C/C(=C\c1ccc(N2CCOCC2)o1)c1nc2ccccc2[nH]1,–,10 µM (active)
COc1cccc(-n2cnc3scc(-c4cccs4)c3c2=O)c1,-33.2,–
CCCOc1ccccc1C(=O)N(Cc1cccc(Br)c1)C1CCS(=O)(=O)C1 (centres undefined),-49.6,–
Cc1cc(C)n2nc(SCc3ccc(F)cc3Cl)nc2n1,-20.5,–
CCOC(=O)NC(=O)/C(C#N)=N/Nc1c(F)cccc1F,-29.8,–
Cc1cc(C)c(C(N)=O)c(SCC(=O)c2cc(C)c(C)cc2C)n1,-34.3,–
Cc1[nH]n(-c2ccc(F)cc2)c(=O)c1/C=N/c1sc2c(c1C#N)CCCC2,-28.2,–
CCOC(=O)c1sc(=S)n(C)c1NC(=O)c1ccccc1,-30.6,–
COc1cccc(CNC(=O)Cn2cc3c(n2)-c2c(oc(C(=O)N4CCOCC4)c2C)CC3)c1,-31.3,–
Cc1nc2ccccc2c2oc(C(=O)N3CC(C)CC(C)C3)cc12 (centres undefined),-10.3,–
CCOC(=O)Cn1nc(C)c(NC(=O)COc2ccc(OC)cc2)c1C,-31.4,–
CC(C)(C)NC(=O)NC(=O)CN1CCN(C(c2ccccc2)c2ccccc2)CC1,-40.2,–
